Source: the supplement of paper PMC10681739

Biological target: RUNX1 (UniProt Q01196)
Experiment: RUNX1 binding intensity (PBM fluorescence), RUNX1 alone (arbitrary fluorescence units); higher = stronger binding
Conditions: RUNX1 concentration 2 nM; ETS1 concentration 0 nM
Method: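 Cooperative gcPBM on 36-bp genomic probes with neighbouring ETS1 and RUNX1 sites. Recombinant human RUNX1 (2 nM) was incubated alone or with ETS1 (25 nM) and detected with anti-RUNX1 antibody plus Alexa488 secondary. Values are medians over 4 replicate spots; the RUNX1+ETS1 data were normalised to the RUNX1-only data. The probes sit in constant array flanks that are not printed.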
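Throughout, for RUNX1 binding intensity (PBM fluorescence), RUNX1 alone: Full-length recombinant human RUNX1 bound to double-stranded 36-bp genomic probes on a high-density microarray, scored as Alexa488 fluorescence per spot via anti-RUNX1 antibody, median of four replicate spots.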

Chain of RUNX1 (Q01196 whole entry): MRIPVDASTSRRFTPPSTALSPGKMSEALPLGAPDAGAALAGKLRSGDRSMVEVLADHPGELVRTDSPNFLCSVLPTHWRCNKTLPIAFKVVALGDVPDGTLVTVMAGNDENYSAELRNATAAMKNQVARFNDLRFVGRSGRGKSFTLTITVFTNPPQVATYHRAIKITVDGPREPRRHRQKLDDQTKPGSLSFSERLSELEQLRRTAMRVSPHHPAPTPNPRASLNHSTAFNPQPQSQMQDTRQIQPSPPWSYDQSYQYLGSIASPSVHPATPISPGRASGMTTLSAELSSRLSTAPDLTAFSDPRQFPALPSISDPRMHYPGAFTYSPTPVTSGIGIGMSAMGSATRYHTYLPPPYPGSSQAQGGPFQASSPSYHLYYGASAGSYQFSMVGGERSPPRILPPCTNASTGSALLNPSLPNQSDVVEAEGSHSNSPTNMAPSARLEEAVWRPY

Row | Sequence | RUNX1 binding intensity
1 | GCGCAGGTCCCGGATGTTGCGGACAGTATGAGGCAA | 661
2 | CCCAATTTCCTTTGCTCTGCTGTCTGCCAACCGCAA | 2740
3 | CTTTGCAGGAAGCTGGGGTTCACCCACAGCCTTGTT | 729
4 | GAAGGTTGTAGAGGAAGTGGTTTGTTCTTCCTCCTG | 837
5 | ACACCTCAGGCAGGATGTGGTAGGGGTTGCCCCAGA | 1020
6 | AGCGGCCTGGGAGGAGGATGTGGTTACGTGGAGACC | 996
7 | GGTCCGGAAACGATTCTGGACCTGCGGGTATATCCA | 776
8 | ACCCCGGAAGTGTGGGCGCGGCTGCGGTTTAACCCG | 2220
9 | GAAACCCCATGGGCAGGATGTGGGTGAGCTGTCTGG | 742
10 | AGCCGCCACTTCCTGTCTCTGCGGGTGCATGCTCTT | 863
11 | CTCTGAGCAGGAAGTGACAAAACCACGCAGGGCAGG | 798
12 | AGGGAGCCCTCCATTTCCTGCCCACATTTGTCACCT | 1240
13 | CTGCTGGCGTTCCCGGATGTGCGGTGGCGGTGCTAC | 753
14 | GAGGAAGAGTCTTCCTGTAACCACTAGAGGGCGCTG | 705
15 | GCCCCGGAAGCTCCTTAAGGAGGACCGTGTGGGTTT | 746
16 | TCCCGGCGTTCTTCCGCTGGCTCAGCCGCAAGTACC | 818
17 | ACCACCCACTTCCCGCGCAGTTCCAAACCGCGACCA | 1590
18 | GTCACAGGAAAGAAGGAGCCTCGCCTTAACCGCACC | 1170
19 | GCTGCTTCCGGCCGCTGGTCGCAGGGCTGCGGGACT | 677
20 | CCCGCTACACAAGGCGGATGTGGTACCCTCACTTGT | 891

Row | Sequence | RUNX1 binding intensity
21 | TTCGGATTCCCGGAAGAACCCGCAGCAGCTCCCAGG | 789
22 | CTTTGTTGAAAAGGATGTGGTCATCTGATCTTGCTG | 864
23 | TTTTTAAGGTCAGGATGTGGGCACATCTAAGGGGCA | 816
24 | GTGCAGGGCCCGGAAGCTCAGTGTGGTTAAAGACAT | 805
25 | AGGAGAACTTCCGCCCTTACTATATTACCGCCGGTA | 737
26 | GGGGCAGCTTCCGGCAGGAGAGCCCGCATTCCCGGC | 1460
27 | ACAACTTCCTGTGGGATTTTTGGTGTCTGCGGCTCA | 811
28 | GAATGACAGAAGCGGAAACCACATGAAAAAGGTGTT | 913
29 | ACCGGCCGAGCCAACTTCCGGCCGCAGAGGCTGCCG | 756
30 | CCTTCCTTCCTGCTGTGTACGTTGTGGTCACAGCAC | 1240
31 | AGCTTGCGCAGGAAGTCTGCGGCAGGAGGGCGTCCT | 687
32 | GTCCCACGCGACTTCCTGCGGGAAACATGGCGGCAT | 771
33 | TGACTTCCTCCTCTTCACTAACAGAAACCTCAATTT | 1400
34 | AGCTGCTGTTTTCCGGCTGCGGCACTGGATGAAGGA | 711
35 | GGAGCATCCCGGAAGTCGTCACTGCGGCCGCTCCCG | 690
36 | TTACAGGGGCCGGAAGTGGCCTGCGGGCGGAGAAGT | 753
37 | GAGCATAGCCTAGCAGGATGTGGTTAAATACATTTG | 747
38 | GTTCATCCAGGAAACCCCAACCCAGTGCCGCAGTAT | 895
39 | CTTAGTGGGGCAGGATGTGGTCAGGGAAGCTGATCT | 836
40 | TAAGCAGGGAATAGAGGAAGTGGTTTTGTCTCAGGC | 779

Biological target: T1, ETS1 (UniProt P14921)
T1 sequence: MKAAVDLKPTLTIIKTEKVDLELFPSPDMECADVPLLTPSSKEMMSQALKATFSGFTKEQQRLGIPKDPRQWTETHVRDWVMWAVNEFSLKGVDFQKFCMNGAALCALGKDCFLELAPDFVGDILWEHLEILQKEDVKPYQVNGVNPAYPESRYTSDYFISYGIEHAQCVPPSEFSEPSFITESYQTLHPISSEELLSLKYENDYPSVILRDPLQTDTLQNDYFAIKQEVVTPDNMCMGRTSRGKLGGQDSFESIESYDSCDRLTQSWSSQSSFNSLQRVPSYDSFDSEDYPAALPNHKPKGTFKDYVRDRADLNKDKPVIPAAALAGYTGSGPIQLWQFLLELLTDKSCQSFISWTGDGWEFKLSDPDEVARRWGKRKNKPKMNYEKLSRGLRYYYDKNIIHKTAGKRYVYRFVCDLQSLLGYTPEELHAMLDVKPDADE
Experiment: ETS1 binding intensity (PBM fluorescence) in presence of RUNX1, normalised to ETS1-only experiment (arbitrary fluorescence units); higher = stronger binding
Conditions: ETS1 concentration 1 nM; RUNX1 concentration 25 nM

Row | Sequence | ETS1 binding intensity
41 | GCGCAGGTCCCGGATGTTGCGGACAGTATGAGGCAA | 4560
42 | CCCAATTTCCTTTGCTCTGCTGTCTGCCAACCGCAA | 491
43 | CTTTGCAGGAAGCTGGGGTTCACCCACAGCCTTGTT | 857
44 | GAAGGTTGTAGAGGAAGTGGTTTGTTCTTCCTCCTG | 4070
45 | ACACCTCAGGCAGGATGTGGTAGGGGTTGCCCCAGA | 6810
46 | AGCGGCCTGGGAGGAGGATGTGGTTACGTGGAGACC | 15200
47 | GGTCCGGAAACGATTCTGGACCTGCGGGTATATCCA | 1350
48 | ACCCCGGAAGTGTGGGCGCGGCTGCGGTTTAACCCG | 15900
49 | GAAACCCCATGGGCAGGATGTGGGTGAGCTGTCTGG | 5020
50 | AGCCGCCACTTCCTGTCTCTGCGGGTGCATGCTCTT | 5990
51 | CTCTGAGCAGGAAGTGACAAAACCACGCAGGGCAGG | 6770
52 | AGGGAGCCCTCCATTTCCTGCCCACATTTGTCACCT | 2060
53 | CTGCTGGCGTTCCCGGATGTGCGGTGGCGGTGCTAC | 9340
54 | GAGGAAGAGTCTTCCTGTAACCACTAGAGGGCGCTG | 663
55 | GCCCCGGAAGCTCCTTAAGGAGGACCGTGTGGGTTT | 718
56 | TCCCGGCGTTCTTCCGCTGGCTCAGCCGCAAGTACC | 822
57 | ACCACCCACTTCCCGCGCAGTTCCAAACCGCGACCA | 795
58 | GTCACAGGAAAGAAGGAGCCTCGCCTTAACCGCACC | 2930
59 | GCTGCTTCCGGCCGCTGGTCGCAGGGCTGCGGGACT | 1000
60 | CCCGCTACACAAGGCGGATGTGGTACCCTCACTTGT | 6380

Row | Sequence | ETS1 binding intensity
61 | TTCGGATTCCCGGAAGAACCCGCAGCAGCTCCCAGG | 1020
62 | CTTTGTTGAAAAGGATGTGGTCATCTGATCTTGCTG | 3320
63 | TTTTTAAGGTCAGGATGTGGGCACATCTAAGGGGCA | 1730
64 | GTGCAGGGCCCGGAAGCTCAGTGTGGTTAAAGACAT | 5260
65 | AGGAGAACTTCCGCCCTTACTATATTACCGCCGGTA | 1090
66 | GGGGCAGCTTCCGGCAGGAGAGCCCGCATTCCCGGC | 771
67 | ACAACTTCCTGTGGGATTTTTGGTGTCTGCGGCTCA | 858
68 | GAATGACAGAAGCGGAAACCACATGAAAAAGGTGTT | 4230
69 | ACCGGCCGAGCCAACTTCCGGCCGCAGAGGCTGCCG | 7630
70 | CCTTCCTTCCTGCTGTGTACGTTGTGGTCACAGCAC | 932
71 | AGCTTGCGCAGGAAGTCTGCGGCAGGAGGGCGTCCT | 2760
72 | GTCCCACGCGACTTCCTGCGGGAAACATGGCGGCAT | 1820
73 | TGACTTCCTCCTCTTCACTAACAGAAACCTCAATTT | 526
74 | AGCTGCTGTTTTCCGGCTGCGGCACTGGATGAAGGA | 422
75 | GGAGCATCCCGGAAGTCGTCACTGCGGCCGCTCCCG | 8070
76 | TTACAGGGGCCGGAAGTGGCCTGCGGGCGGAGAAGT | 30900
77 | GAGCATAGCCTAGCAGGATGTGGTTAAATACATTTG | 32800
78 | GTTCATCCAGGAAACCCCAACCCAGTGCCGCAGTAT | 464
79 | CTTAGTGGGGCAGGATGTGGTCAGGGAAGCTGATCT | 29900
80 | TAAGCAGGGAATAGAGGAAGTGGTTTTGTCTCAGGC | 7880
